Data reported in PubChem BioAssay.
For part of these data: Potency and affinity values are given separately. Activity calls are given as the source filed them.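 The calls were made as follows, unless noted: active = primary screen active and over 50% activation in each of two duplicate runs; inactive = the rest.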

Columns and labels:
[1] = test system: TRPC4 beta (transient receptor potential cation channel C4), mouse; assay: activators of mouse TRPC4 channel, confirmation, cell-based, Fluo4 calcium, HEK293 TRPC4beta/mu-opioid, duplicates, 10 µM (AID 2426;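 active = fluorescence ratio normalized to control raised more than 50% in primary screen plus both repeat runs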;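 as to activation: percent rise of integrated ratio over buffer wells lacking compound which define 0%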); conditions: Fluo4 calcium fluorescence, at 10 µM; stronger effect = higher value
[2] = test system: transient receptor potential cation channel C4 beta (TRPC4), mouse; assay: activators of mouse TRPC4 channel, confirmation, cell-based, second round, Fluo4, HEK293 TRPC4beta/mu-opioid, 1 µM (AID 2461); conditions: Fluo4 calcium fluorescence, at 1 µM; stronger effect = higher value;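 as to activation: 0% = wells without test compound as baseline of integrated fluorescence ratio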
[3] = test system: TRPC4 (transient receptor potential cation channel C4 beta), mouse; assay: positive allosteric modulators of mouse TRPC4, confirmation, cell-based, second round, Fluo-4, HEK293 TRPC4beta/mu-opioid, 1 µM (AID 2554;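 active = primary screen hit whose fluorescence ratio, in both repeats, exceeds the weak agonist control mean by 3 SD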); conditions: DAMGO EC20, Fluo-4 calcium flux, at 1 µM; stronger effect = higher value
[4] = test system: TRPC4 beta (transient receptor potential cation channel C4), mouse; assay: positive allosteric modulators of mouse TRPC4, confirmation, cell-based, Fluo-4, HEK293 TRPC4beta/mu-opioid (AID 2555;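 active = primary screen hit whose calcium fluorescence ratio, in both repeats, exceeds the weak agonist control mean by 3 SD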); conditions: DAMGO EC20, Fluo-4 calcium flux, at 10 µM; stronger effect = higher value
[5] = molecular target: Short transient receptor potential channel 4 (Mus musculus) (UniProt Q9QUQ5); assay: inhibitors of mouse TRPC4 channel, confirmation, cell-based, Fluo4, HEK293 TRPC4beta/mu-opioid (AID 2636;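 active = calcium signal cut by more than 3 SD below the full-agonist control yet still positive, in both repeats and the earlier primary screen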); conditions: DAMGO, Fluo4 calcium flux, at 10 µM; stronger effect = higher value
[6] = molecular target: Short transient receptor potential channel 4 (Mus musculus) (UniProt Q9QUQ5); assay: inhibitors of mouse TRPC4 channel, confirmation, cell-based, second round, Fluo4, HEK293 TRPC4beta/mu-opioid, 1 µM (AID 2637;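 active = calcium signal ratio cut to more than 3 SD under the fully stimulated control mean yet still positive, in both repeats and the primary screen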); conditions: Fluo4 calcium flux, DAMGO, at 1 µM; stronger effect = higher value
[7] = molecular target: Short transient receptor potential channel 4 (Mus musculus) (UniProt Q9QUQ5); assay: TRPC4 positive allosteric modulators, dose response, cell-based, HEK293 TRPC4/mu-opioid, Fluo-4 calcium, EC20 DAMGO (AID 434941;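 active = earlier screen potentiator hit that boosts the TRPC4 ion channel at some dose, with a dose response; inactive = no potentiation, no dose response, or not a prior hit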;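 also: calcium entry triggered by an EC20 dose of DAMGO at the co-expressed mu-opioid receptor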)
[8] = molecular target: Short transient receptor potential channel 4 (Mus musculus) (UniProt Q9QUQ5); assay: mouse TRPC4 channel inhibitors, dose response, cell-based, HEK293 TRPC4/mu-opioid, Fluo-4 calcium (AID 434942;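 active = primary screen inhibitor hit that blocks the TRPC4 channel at some tested dose, yielding a dose curve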)
[9] = molecular target: Short transient receptor potential channel 6 (Mus musculus) (UniProt Q61143); assay: inhibition of mouse TRPC6 channel, confirmation, selectivity assay for TRPC4 inhibitor project, cell-based, HEK293, membrane potential dye, duplicate (AID 434948;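 active = active in primary screen and both duplicates, each dropping signal beyond three positive-control SD with fluorescence still positive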); conditions: HEK293 TRPC6, membrane potential dye fluorescence, at 10 µM, stimulated with maximal-effect acetylcholine; stronger effect = higher value
[10] = molecular target: Short transient receptor potential channel 6 (Mus musculus) (UniProt Q61143); assay: activation of mouse TRPC6 channel, confirmation, selectivity assay for TRPC4 activator project, cell-based, HEK293, membrane potential dye, duplicate (AID 434950;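 active = membrane potential signal rise above negative control mean plus 3 SD in both duplicates, also active in the earlier TRPC4 screen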;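 as to activation: 0% = buffer only wells and 100% = acetylcholine maximal-effect wells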); conditions: HEK293 TRPC6, membrane potential fluorescence, at 10 µM; stronger effect = higher value
[11] = molecular target: Short transient receptor potential channel 6 (Mus musculus) (UniProt Q61143); assay: TRPC6 potentiation by TRPC4 potentiator hits, confirmation, selectivity assay for TRPC4 potentiator project, HEK293 cells, membrane potential dye, duplicate (AID 434952;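 active = compound raising the membrane signal above positive-control mean plus 3 SD in both repeats, and a primary screen hit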); conditions: HEK293 TRPC6, membrane potential dye fluorescence, at 10 µM, maximal acetylcholine added after compound; stronger effect = higher value
[12] = molecular target: Short transient receptor potential channel 4 (Mus musculus) (UniProt Q9QUQ5); assay: calcium flux activators in TRPC4/5HT1a cells, counter-screen for TRPC4 activator project, cell-based, second counter screen, HEK293 TRPC4/5HT1a, Fluo-4 (AID 434977;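 active = calcium signal rise above buffer-control mean plus 5 SD in both duplicates, and also a hit in the primary screen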;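 as to activation: plate controls were assay buffer for no effect and maximal serotonin response for full effect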); conditions: Fluo-4 calcium flux, at 10 µM; stronger effect = higher value
[13] = calcium flux inhibitors in TRPC4/5HT1a cells, confirmation, counter-screen for TRPC4 inhibitor project, cell-based, second counter screen, HEK293 TRPC4/5HT1a, Fluo-4 (AID 434978;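 active = primary screen active whose calcium signal fell more than 3 SD beyond the full-serotonin control mean in both duplicate plates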;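 also: serotonin given first at submaximal then at maximal dose after compound preincubation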); conditions: Fluo-4 calcium flux, at 10 µM, serotonin added to trigger calcium flux; stronger effect = higher value
[14] = test system: TRPC4 (mouse), co-expressed with 5HT1a in HEK293; assay: calcium flux potentiators in TRPC4/5HT1a cells, confirmation, counter-screen for TRPC4 potentiator project, cell-based, second counter screen, HEK293 TRPC4/5HT1a, Fluo-4 (AID 434979;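 active = signal rise over 3 SD above mean of control wells given weak agonist, in both repeats and first screen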); conditions: Fluo-4 calcium flux, at 10 µM, serotonin added at its EC20 dose; stronger effect = higher value
[15] = calcium flux activation in mu-opioid HEK293 cells, confirmation, counter-screen for TRPC4 activator project, cell-based, HEK293 mu-opioid receptor line (AID 449723;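 active = hit in primary screen, with calcium signal over 5 SD above buffer well mean in both duplicates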;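 also: counter screen cells carry the mu-opioid receptor alone and lack TRPC4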); conditions: Fluo-4 calcium fluorescence, at 10 µM; stronger effect = higher value
[16] = calcium flux enhancement in mu-opioid HEK293 cells, confirmation, counter-screen for TRPC4 allosteric potentiator project, cell-based, HEK293 mu-opioid receptor line (AID 449724;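 active = calcium signal rise more than 3 SD above the low-dose agonist control mean, in both duplicate plates and the primary screen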); conditions: Fluo-4 calcium flux, at 10 µM, compound added before EC20 DAMGO stimulus; stronger effect = higher value

Chain of Short transient receptor potential channel 6 (Mus musculus) (Q61143 whole entry, looked up): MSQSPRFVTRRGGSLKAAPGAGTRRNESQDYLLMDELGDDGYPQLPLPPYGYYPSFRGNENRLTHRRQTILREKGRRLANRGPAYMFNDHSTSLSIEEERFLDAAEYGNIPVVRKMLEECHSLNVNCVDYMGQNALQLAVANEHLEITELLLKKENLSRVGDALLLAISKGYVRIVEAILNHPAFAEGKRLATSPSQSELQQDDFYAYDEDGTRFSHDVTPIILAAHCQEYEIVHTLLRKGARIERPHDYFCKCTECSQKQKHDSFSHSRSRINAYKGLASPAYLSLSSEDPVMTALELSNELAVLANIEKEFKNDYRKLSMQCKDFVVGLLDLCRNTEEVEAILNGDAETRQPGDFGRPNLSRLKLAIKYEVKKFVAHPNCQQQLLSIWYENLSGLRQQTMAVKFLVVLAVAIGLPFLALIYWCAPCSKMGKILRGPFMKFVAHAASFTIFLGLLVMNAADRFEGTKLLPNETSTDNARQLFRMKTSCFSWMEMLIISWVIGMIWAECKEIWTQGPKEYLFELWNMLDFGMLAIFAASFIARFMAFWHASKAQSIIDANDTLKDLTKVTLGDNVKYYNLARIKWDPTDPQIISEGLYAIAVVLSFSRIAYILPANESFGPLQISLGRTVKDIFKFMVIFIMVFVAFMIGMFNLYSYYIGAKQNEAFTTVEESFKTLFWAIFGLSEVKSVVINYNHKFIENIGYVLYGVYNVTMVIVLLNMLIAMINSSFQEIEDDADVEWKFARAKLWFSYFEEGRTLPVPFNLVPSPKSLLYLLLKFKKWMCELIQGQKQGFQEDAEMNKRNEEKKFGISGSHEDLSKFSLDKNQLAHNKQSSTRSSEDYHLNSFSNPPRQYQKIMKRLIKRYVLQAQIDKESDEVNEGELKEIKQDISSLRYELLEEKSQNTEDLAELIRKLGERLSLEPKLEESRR
Chain of Short transient receptor potential channel 4 (Mus musculus) (Q9QUQ5 whole entry, looked up): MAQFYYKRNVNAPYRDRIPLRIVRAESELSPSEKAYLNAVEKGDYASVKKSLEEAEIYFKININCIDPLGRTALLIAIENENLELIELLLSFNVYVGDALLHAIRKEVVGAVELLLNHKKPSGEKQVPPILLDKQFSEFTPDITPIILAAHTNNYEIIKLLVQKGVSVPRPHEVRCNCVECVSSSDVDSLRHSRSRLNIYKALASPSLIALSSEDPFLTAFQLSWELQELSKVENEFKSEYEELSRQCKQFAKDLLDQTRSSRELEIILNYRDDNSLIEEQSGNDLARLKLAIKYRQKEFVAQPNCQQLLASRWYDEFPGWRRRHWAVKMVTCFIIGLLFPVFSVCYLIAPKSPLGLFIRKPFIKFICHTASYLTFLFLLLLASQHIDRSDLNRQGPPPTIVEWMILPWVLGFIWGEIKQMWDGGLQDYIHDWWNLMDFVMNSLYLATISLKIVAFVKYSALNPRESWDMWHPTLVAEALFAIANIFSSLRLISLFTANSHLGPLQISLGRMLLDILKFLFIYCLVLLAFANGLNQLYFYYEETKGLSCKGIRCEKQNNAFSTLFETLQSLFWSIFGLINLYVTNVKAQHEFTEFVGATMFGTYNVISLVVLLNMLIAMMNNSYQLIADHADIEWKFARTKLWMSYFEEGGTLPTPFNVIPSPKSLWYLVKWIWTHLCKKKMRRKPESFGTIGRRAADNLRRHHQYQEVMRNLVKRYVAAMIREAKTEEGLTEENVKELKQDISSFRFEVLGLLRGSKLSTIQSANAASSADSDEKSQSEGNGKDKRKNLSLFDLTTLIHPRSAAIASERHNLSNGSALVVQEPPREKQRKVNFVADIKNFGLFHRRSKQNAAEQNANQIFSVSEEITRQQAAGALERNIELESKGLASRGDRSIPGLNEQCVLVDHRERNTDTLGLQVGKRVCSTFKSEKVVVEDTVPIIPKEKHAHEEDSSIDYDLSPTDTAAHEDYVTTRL

O=C(NCCNC1CCC(c2ccccc2)CC1)c1cccs1 (stereo not given)
inactive: outcome [3] | outcome [4] | outcome [5] | outcome [6] | outcome [7] | outcome [8] | outcome [9] | outcome [11] | outcome [13] | outcome [14] | outcome [15] | outcome [16]
active: activation [1] 169% | activation [2] 95% | activation [10] 66% | activation [12] 103%

Clc1cc(Cl)cc(C2=NC(Cc3ccccc3)CO2)c1 (stereo not given)
inactive: outcome [2] | outcome [3] | outcome [4] | outcome [5] | outcome [6] | outcome [7] | outcome [8] | outcome [9] | outcome [11] | outcome [13] | outcome [14] | outcome [15] | outcome [16]
active: activation [1] 110% | activation [10] 25% | activation [12] 30.6%

CC1CN(C)C(C)c2c1oc1ccc(N)cc21 (stereo not given)
inactive: outcome [3] | outcome [4] | outcome [5] | outcome [6] | outcome [7] | outcome [8] | outcome [9] | outcome [10] | outcome [11] | outcome [12] | outcome [13] | outcome [14] | outcome [15] | outcome [16]
active: activation [1] 226% | activation [2] 73%

Cc1ccc(CNC(=O)C2CCCN(Cc3cnn(-c4ccccc4)c3-n3cccc3)C2)cc1 (stereo not given)
inactive: outcome [2] | outcome [3] | outcome [4] | outcome [5] | outcome [6] | outcome [7] | outcome [8] | outcome [9] | outcome [11] | outcome [12] | outcome [13] | outcome [14] | outcome [15] | outcome [16]
active: activation [1] 81% | activation [10] 46%

CC(Nc1nc(N2CCNCC2)nc2ccccc12)c1ccccc1 (stereo not given)
active: activation [12] 16.7%
inactive: outcome [1] | outcome [2] | outcome [3] | outcome [4] | outcome [5] | outcome [6] | outcome [7] | outcome [8] | outcome [9] | outcome [10] | outcome [11] | outcome [13] | outcome [14] | outcome [15] | outcome [16]

Cc1sc2ncnc(NCC(c3ccccc3)N(C)C)c2c1C (stereo not given)
active: activation [1] 245% | activation [2] 120% | activation [12] 49%
inactive: outcome [3] | outcome [4] | outcome [5] | outcome [6] | outcome [7] | outcome [8] | outcome [9] | outcome [10] | outcome [11] | outcome [13] | outcome [14] | outcome [15] | outcome [16]

Cc1ccccc1NC(=S)NCC(c1cccnc1)N(C)C (stereo not given)
active: activation [1] 112% | activation [2] 111% | activation [10] 32%
inactive: outcome [3] | outcome [4] | outcome [5] | outcome [6] | outcome [7] | outcome [8] | outcome [9] | outcome [11] | outcome [12] | outcome [13] | outcome [14] | outcome [15] | outcome [16]

CC(=O)c1ccc(S(=O)(=O)NCc2ccc(C(=O)NCC(c3ccccc3)N(C)C)cc2)cc1 (stereo not given)
inactive: outcome [3] | outcome [4] | outcome [5] | outcome [6] | outcome [7] | outcome [8] | outcome [9] | outcome [11] | outcome [12] | outcome [13] | outcome [14] | outcome [15] | outcome [16]
active: activation [1] 127% | activation [2] 99% | activation [10] 33%

CN(C)C(CNC(=S)Nc1ccc(Cl)cc1)c1cccnc1 (stereo not given)
active: activation [2] 118%
inactive: outcome [1] | outcome [3] | outcome [4] | outcome [5] | outcome [6] | outcome [7] | outcome [8] | outcome [9] | outcome [10] | outcome [11] | outcome [12] | outcome [13] | outcome [14] | outcome [15] | outcome [16]

O=C(CN1CCN(c2ncc(C(F)(F)F)cc2Cl)CC1)N1CCN(c2ncc(C(F)(F)F)cc2Cl)CC1
inactive: outcome [2] | outcome [3] | outcome [4] | outcome [5] | outcome [6] | outcome [7] | outcome [8] | outcome [9] | outcome [10] | outcome [11] | outcome [13] | outcome [14] | outcome [15] | outcome [16]
active: activation [1] 128% | activation [12] 42%

OCC1(CC2CCCCO2)CCN(Cc2ccccc2-c2ccco2)CC1 (stereo not given)
inactive: outcome [1] | outcome [2] | outcome [3] | outcome [4] | outcome [5] | outcome [6] | outcome [7] | outcome [8] | outcome [9] | outcome [10] | outcome [11] | outcome [12] | outcome [13] | outcome [14] | outcome [15] | outcome [16]

Cc1oc(-c2ccccc2Cl)nc1CS(=O)CC(=O)NCCCN1CC(C)CC(C)C1 (stereo not given)
inactive: outcome [3] | outcome [4] | outcome [5] | outcome [6] | outcome [7] | outcome [8] | outcome [9] | outcome [11] | outcome [13] | outcome [14] | outcome [15] | outcome [16]
active: activation [1] 78% | activation [2] 58% | activation [10] 31% | activation [12] 20.1%

CSc1ccc(C(=O)NCC(c2ccco2)N(C)C)cc1[N+](=O)[O-] (stereo not given)
inactive: outcome [3] | outcome [4] | outcome [5] | outcome [6] | outcome [7] | outcome [8] | outcome [9] | outcome [10] | outcome [11] | outcome [13] | outcome [14] | outcome [15] | outcome [16]
active: activation [1] 341% | activation [2] 228% | activation [12] 45.6%

CCN1CCN(c2ccc(S(=O)(=O)N3CCCCC3)cc2NC(=O)c2cccc(Cl)c2)CC1
active: activation [1] 63% | potentiation [3] 9% | potentiation [4] 7% | activation [12] 17.8% | potentiation [14] 14.7%
inactive: outcome [2] | outcome [5] | outcome [6] | outcome [7] | outcome [8] | outcome [9] | outcome [10] | outcome [11] | outcome [13] | outcome [15] | outcome [16]

COc1ccccc1/C=C/CN1CCCC(CCC(=O)NCc2ccccc2F)C1 (stereo not given)
active: activation [1] 98% | activation [2] 51% | inhibition [5] 53% | activation [10] 44% | activation [12] 32.5%
inactive: outcome [3] | outcome [4] | outcome [6] | outcome [7] | outcome [8] | outcome [9] | outcome [11] | outcome [13] | outcome [14] | outcome [15] | outcome [16]
